Measured values reported in PubChem BioAssay.
The source made the active and inactive calls.

System: Neuregulin-1 EGF-like domain
Assay: binders of neuregulin-1 EGF-like domain, primary screen, biochemical, small-molecule microarray, 635 nm fluorescence (AID 1081);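 further: binding of the protein to compounds printed on small-molecule microarray slides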
Conditions: small-molecule microarray binding, higher = more signal

Composite z-score, 0.76:
C=CCN1C(=O)[C@]2(O[C@H](CCn3cc([C@H](O)c4ccccc4)nn3)[C@@H]([Si](C)(C)c3ccc(OC)cc3)[C@@H]2C)c2cc(N3C(=O)c4cccc5cccc3c45)ccc21

Composite z-score, 1.28:
CN(C)C(=O)[C@]1(Cc2ccccc2)N=C(c2ccc(OCCCO)cc2)O[C@@H]1c1ccccc1

Composite z-score, 1.14:
CCCCC(=C=CC[C@H](O)c1ccc(OCCO)cc1)C[C@H](O)c1ccccn1

Composite z-score, 0.808:
Cc1ccc(S(=O)(=O)N2[C@@H](c3ccccc3)C(C(=O)O)=CC[C@H]2c2ccc(C#N)cc2)cc1

Composite z-score, 0.0521:
CCCC[C@@H]1C[C@H]1[C@@H](NC(=O)c1ccc(C(F)(F)F)cc1)c1ccc(C(=O)OC)cc1

Composite z-score, 1.23:
CCC(CC)C(O)C1C=CC2C(=O)N(C)C(=O)C2N1N1CCCCC1 (centres undefined)

Composite z-score, 0.818:
COc1ccc([Si](C)(C)[C@H]2[C@H](CCO)O[C@@]3(C(=O)N(Cc4ccccc4)c4ccc(N(C=O)c5ccccc5)cc43)[C@@H]2C)cc1

Composite z-score, 0.923:
COCCOC(=O)N1C(=O)[C@@]2(c3cc(C#Cc4ccc(OC)cc4)ccc31)[C@H](C(=O)Nc1nc3ccccc3s1)[C@H]1C(=O)O[C@H](c3ccccc3)[C@H](c3ccccc3)N1[C@@H]2c1ccccc1OCCO

System: not listed separately
Assay: FRG1 promoter luciferase signal modulators, primary screen, FRG1 inhibition for FSHD, cell-based, C2C12 myotubes, firefly/Renilla luciferase, luminescence (AID 1084)
Conditions: higher = more signal, called active from +8 up or from −8 down

z-score, inactive:
CC(C)C[C@@H]1NC(=O)[C@@]23C(=O)N[C@@H](Cc4ccccc4)C2[C@H](C)[C@@]2(C)O[C@H]2C3/C=C/C/C=C\CNC(=O)[C@@H](CC(C)C)NC1=O (some centres undefined) 2.49
C=CCC(OC(C)=O)[C@@H]1[C@@H](N(Cc2ccc(-c3cccc(C(F)(F)F)c3)o2)C(=O)c2cccc3ccccc23)c2cc(OCCCO)ccc2N1C(=O)c1ccc2ccccc2c1 (some centres undefined) 0.141
O=C1OCCC/C=C\[C@H]2OC34C=CCN(Cc5ccccc5)C(=O)[C@H]3N(CCCCCO)C(=O)[C@@H]4C12 (some centres undefined) 2.92
CCCC=C(CCC)[C@@H](NC(=O)c1ccccc1)c1ccc(C(=O)OC)cc1 3.19
COC(=O)[C@@]1(Cc2ccc(F)cc2)[C@H]2c3cc(C(=O)N4CCCC4)n(CCO)c3C[C@H]2CN1C(=O)c1ccccc1 0.383
COCCCNC(=O)[C@@]1(Sc2ccc(C)cc2)CC(=O)N(C2CCCCC2)[C@@H]1c1ccc(CO)cc1I -3.63
COc1ccc([Si](C)(C)[C@H]2[C@H](CCO)O[C@@]3(C(=O)N(Cc4ccc(N5CCOC5=O)cc4)c4ccccc43)[C@@H]2C)cc1 -4.39
C=CCNC(=O)[C@@H]1[C@H]2C(=O)O[C@H](c3ccccc3)[C@H](c3ccccc3)N2[C@H](c2ccccc2OCCO)[C@@]12C(=O)N(C(=O)OCCOC)c1ccc(C#CCCO)cc12 0.0106
COCCOC(=O)N1C(=O)[C@@]2(c3ccccc31)[C@H](C(=O)N1CCCCCCC1)[C@H]1C(=O)O[C@H](c3ccccc3)[C@H](c3ccccc3)N1[C@@H]2c1ccc(O)cc1 -1.43
CCCCC(=C=CC[C@@H](O)c1cccc(OCCO)c1)CCO -0.225
O=C(NCC(F)(F)F)[C@@H]1c2ccccc2C(=O)N(CC23CC4CC(CC(C4)C2)C3)[C@H]1c1ccc(CO)cc1 -3.95
C=CCC(OC(C)=O)[C@@H]1[C@@H](N(Cc2cccc3ccccc23)C(=O)c2ccc(C)cc2)c2cc(OCCCO)ccc2N1C(=O)c1ccc2ccccc2n1 (some centres undefined) -1.44
CC#CCO[Si](C#CCCCCCC)(C(C)C)C(C)C -0.524
CC(C)(C)OC(=O)CC[C@]1(C(N)=O)N=C(c2ccc(OCCCO)cc2)O[C@H]1c1ccccc1CN=[N+]=[N-] 5.29
COc1ccc(CCNC(=O)[C@@]2(C)c3ccccc3C(=O)N(Cc3cc(C(F)(F)F)cc(C(F)(F)F)c3)[C@H]2c2ccc(CO)cc2)cc1 -1.62
CN(C)CCCC[C@@H]1NC(=O)[C@@H]2C[C@H](C(=O)NCCCCCCNC(=O)CS)[C@H](c3cccc(OCCO)c3)N2C1=O -0.786
COCCCNC(=O)[C@@H]1c2ccccc2C(=O)N(C2CCCCC2)[C@H]1c1ccc(CO)cc1 -0.108
COC(=O)C1=CC(CCCO)=CC(C2CC2)N(Cc2cccc(OC(F)(F)F)c2)C=C1C(=O)OC (centres undefined) 0.503
C=C(C(=O)CC[C@@H](OC(C)=O)c1cccc(OCCO)c1)C(C)C 0.44
COc1ccc([Si](C)(C)[C@@H]2[C@@H](CC(=O)N(CCO)Cc3ccccc3)O[C@]3(C(=O)N(Cc4ccc(N5CCC5=O)cc4)c4ccccc43)[C@H]2C)cc1 -0.192
CC(C)CNC(=O)[C@@H]1c2ccccc2C(=O)N(CC23CC4CC(CC(C4)C2)C3)[C@H]1c1ccc(CO)cc1 -1.49
COc1cc2c(cc1O)C(c1ccc(CN3CCCC3)cc1)N(Cc1ccc([N+](=O)[O-])o1)CC2 (centres undefined) 1.06
COC(=O)[C@]1(CO)N=C(c2ccc(OCCCO)cc2)O[C@@H]1c1ccccc1CN=[N+]=[N-] 1.7
COCCOC(=O)N1C(=O)[C@@]2(c3ccccc31)[C@H](c1ccc(OCCO)cc1)N1[C@H](c3ccccc3)[C@H](c3ccccc3)OC(=O)[C@H]1[C@@H]2C(=O)N1CCN(c2ncccn2)CC1 -0.132
COCCOC(=O)N1C(=O)[C@@]2(c3cc(C#Cc4ccc(OC)cc4)ccc31)[C@H](c1ccc(OCCO)cc1)N1[C@H](c3ccccc3)[C@H](c3ccccc3)OC(=O)[C@H]1[C@@H]2C(=O)N1CCCCCCC1 -0.531
Cc1ccccc1C(O)C1C=CC2C(=O)N(c3ccccc3)C(=O)C2N1Nc1ccccc1F (centres undefined) -1.35
CO[C@H]1O[C@H](CO)[C@@H](OC(=O)Nc2ccc(C(F)(F)F)cc2)[C@H](OC(=O)Nc2ccccc2-c2ccccc2)[C@@H]1OC(=O)Nc1ccccc1-c1ccccc1 -0.228
C=C(COC)C(=O)CC[C@@H](OC(C)=O)c1ccc(OCCO)cc1 -0.556
CCC(CC)C(O)C1C=CC2C(=O)N(C)C(=O)C2N1N1CCCCC1 (centres undefined) 0.855
CCCC[C@@H]1C[C@H]1[C@@H](NC(=O)c1ccc(C(F)(F)F)cc1)c1ccc(C(=O)OC)cc1 -2.69
C=CCN1C(=O)[C@]2(O[C@H](CCn3cc([C@H](O)c4ccccc4)nn3)[C@@H]([Si](C)(C)c3ccc(OC)cc3)[C@@H]2C)c2cc(N3C(=O)c4cccc5cccc3c45)ccc21 -1.84
COc1ccc([Si](C)(C)[C@H]2[C@H](CCO)O[C@@]3(C(=O)N(Cc4ccccc4)c4ccc(N(C=O)c5ccccc5)cc43)[C@@H]2C)cc1 -0.919
COCCOC(=O)N1C(=O)[C@@]2(c3cc(C#Cc4ccc(OC)cc4)ccc31)[C@H](C(=O)Nc1nc3ccccc3s1)[C@H]1C(=O)O[C@H](c3ccccc3)[C@H](c3ccccc3)N1[C@@H]2c1ccccc1OCCO 0.349
CN(C)C(=O)[C@]1(Cc2ccccc2)N=C(c2ccc(OCCCO)cc2)O[C@@H]1c1ccccc1 -0.306
CCCCC(=C=CC[C@H](O)c1ccc(OCCO)cc1)C[C@H](O)c1ccccn1 -0.865
Cc1ccc(S(=O)(=O)N2[C@@H](c3ccccc3)C(C(=O)O)=CC[C@H]2c2ccc(C#N)cc2)cc1 -3.73
